Screen size: about 120,000 compounds; about 5,300 (4.4%) were called active. Where a call stands in place of a potency, no number is given. Not shown: some 22% with an inconclusive outcome. The sample as a whole holds a higher share of actives than the screen did. Unmarked numbers belong to inactive results. Calls come from the whole dose curve; as a rule, active = well fitted inhibition curve with a large enough effect; inconclusive = small, poorly fitted or top-dose-only effect; inactive = no such curve, though single readings can be large or run the other way.
Potency is the fitted concentration of half-maximal effect.

This experiment is described as follows: qHTS Primary assay for Inhibitors of Plasmodium falciparum Dd2 growth in vitro. Note: nearly all actives have a fitted effect of over 65% in size. As to conditions: P. falciparum Dd2 growth, SYBR Green, 72 h; series mostly up to 28.9 µM. Put shortly: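 Infected erythrocytes (Dd2, 0.3% parasitemia, 2.5% hematocrit final) are added to compound in RPMI-1640/Albumax II medium, grown 72 h at 37C in low oxygen, then lysed with saponin/Triton-X containing SYBR Green and read by fluorescence.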
On to `CSc1nccc(N2CCC(c3nccn3Cc3cccnc3)CC2)n1`, for which the Potency result is “inactive”.

As to `CCS(=O)(=O)N1CCCN(C(=O)C2CC2)C(c2ccccc2)CC(=O)NCC1` (stereo not drawn), the Potency result was “inactive”.

Turning to `CN1CC2(CCN(C(=O)c3n[nH]c(=O)c4ccccc34)CC2)CC1C(=O)N1CCOCC1` (stereo not drawn), the Potency entry is “inactive”.

In the case of `CN(C)C(=O)c1nc(-c2cccnc2)c2ccccn12`, the Potency entry is “inactive”.

In the case of `O=C(NCc1cccnc1)c1nc(-c2ccc(Cl)nc2)c2cnccn12`, the Potency entry is “inactive”.

In the case of `CN(C)C(=O)c1nc(-c2ccc(Cl)cc2Cl)c2cnccn12`, the Potency was 10 µM (active).

Take `O=C1CCN(C(=O)CN2CCCCCC2)CCCC(c2nc(-c3ccccc3)no2)CCN1` (stereo not drawn): the Potency result is “inactive”.

In the case of `Cc1cc(C[C@@H]2COC[C@@H]2NC(=O)c2ccc3nc(C)[nH]c3c2)on1`, the Potency entry was “inactive”.

For `CCc1ccc(Nc2nn3c(=O)c4cc5c(cc4nc3s2)OCO5)cc1`, the Potency result is “inactive”.

Regarding `Cc1ccccc1Nc1nn2c(=O)c3ccc(C(=O)NCCc4ccc(Cl)cc4)cc3nc2s1`, the Potency is 3.16 µM (active).

Regarding `O=C(NCCc1ccc(Cl)cc1)c1ccc2nc(CCc3ccccc3)oc2c1`, the Potency result is “inactive”.

Regarding `CC(C)c1nc(CNC(=O)c2ccc(N(C)C)nc2)no1`, the Potency result was “inactive”.

On to `c1cc(-c2ccsc2)n2nc(C3CCCO3)nc2n1` (stereo not drawn), for which the Potency result is “inactive”.

For `Cn1cc(CN2CCCN(C(=O)c3ccco3)CC2)c(-c2ccc(C3CCCCC3)cc2)n1`, the Potency was 8.91 µM (active).

Regarding `Cc1ccc([C@@H]2CN(C(=O)c3ccco3)[C@@H]3C4CCN(CC4)[C@@H]32)cc1`, the Potency result is “inactive”.

As for `COCCn1nc2n(c1=O)CCN(C(=O)c1ccco1)CC2`, the Potency result was “inactive”.

For `COCc1nc(CCNC(=O)CCc2ccccc2)no1`, the Potency result is “inactive”.

As for `COc1ccc(-c2cc(N3CCCN(C(=O)c4ccc(OC)cc4C)CC3)n[nH]2)cc1`, the Potency entry is “inactive”.

With `CCn1nccc1C(=O)N1CCn2nnc(CCC(=O)NCc3ccccc3)c2C1`, the Potency entry is “inactive”.

As to `COc1ccc(-c2[nH]nc3ncc(-c4ccccc4)nc23)c(C)c1`, the Potency entry was “inactive”.

On to `Cc1ccccc1-c1[nH]nc2ncc(-c3ccccc3)nc12`, for which the Potency was 3.98 µM (active).

Consider `Cc1ccsc1-c1[nH]nc2ncc(-c3ccccc3O)nc12`, for which the Potency entry was “inactive”.

Regarding `Cc1ccc(CNC(=O)C2(c3ccc(NS(C)(=O)=O)cc3)CCCCC2)cc1`, the Potency entry was “inactive”.

`NCC(=O)N1CCCC2(Cc3ccccc3CN2C(=O)c2cccc(Cl)c2)C1` (stereo not drawn): the Potency is 11.2 µM (active).

Turning to `O=C(c1cccc(Cl)c1)N1CCC2(CC1)NCc1ccccc1NC2=O`, the Potency result was “inactive”.

As to `NCC(=O)N1Cc2ccccc2CC2(CCCCN2CC2CCOCC2)C1` (stereo not drawn), the Potency entry was “inactive”.

On to `COc1ccc(CN2CC[C@@H]3CN(S(C)(=O)=O)[C@@H]3C2)c(OC)c1`, for which the Potency result was “inactive”.

In the case of `Fc1ccc(-c2cc(NC3CCCC3)nc3[nH]ccc23)nc1`, the Potency result was “inactive”.

Turning to `c1ccc(CN2CCNc3cc(NCc4cccnc4)ncc3C2)cc1`, the Potency result was “inactive”.

On to `c1cncc(CNc2cc(-c3cnc4ccccc4n3)c3cc[nH]c3n2)c1`, for which the Potency is 3.98 µM (active).

Regarding `NC(=O)c1ccc(OC2CCN(C(=O)CCc3ccccc3)C2)nc1` (stereo not drawn), the Potency entry was “inactive”.

`O=C(c1ccccc1F)N1CC(Oc2cccc(-c3nc(-c4ccccc4)no3)c2)C1`: the activity, negative = inhibition was 36.6% [at 5.79 µM].

As for `CCCC(=O)N1CCC(N2C(=O)C(O)C23CCCCC3)CC1` (stereo not drawn), the Potency entry was “inactive”.

With `COCCN1CC[C@H]2CN(C(=O)Cc3ccc(OC)cc3)CC[C@H]2CC1=O`, the Potency result was “inactive”.

On to `C[C@]1(CO)C2CC[C@@H](O)[C@@H](CC(=O)N3CC[C@@H](O)C3)[C@]2(C)CC[C@H]1OC(=O)Nc1ccc(Oc2ccccc2)cc1` (stereo partly drawn), for which the Potency entry is “inactive”.

Turning to `COc1ccccc1Oc1ncccc1CNC(=O)c1ccc2n[nH]nc2c1`, the Potency result is “inactive”.

Take `COc1ccc(CCNC(=O)c2ccc(-n3c(C)cc4c3CCCC4)cc2)cc1OC`: the Potency is 11.2 µM (active).

As for `COc1ccc(CCNC(=O)c2noc(-c3ccc(C)cc3)n2)cc1OC`, the Potency result was “inactive”.

Regarding `COc1ccc(CCNC(=O)c2ccc3c(c2)nc(C)n3-c2ccc(Br)cc2)cc1OC`, the Potency result was “inactive”.

With `CCOc1ccccc1CNC(=O)C1CCCN(S(=O)(=O)c2ccc3c(ccn3C)c2)C1` (stereo not drawn), the Potency entry was “inactive”.

On to `COc1ccccc1CNC(=O)c1cc2c(s1)CCN(C(=O)c1ccccc1)C2`, for which the Potency result was “inactive”.

Regarding `CCOc1ccccc1CNC(=O)c1ccc(-n2c(C)cc3c2CCC(C)C3)cc1` (stereo not drawn), the Potency was 12.6 µM (active).

Regarding `CCOc1ccccc1CNC(=O)c1ccc2c(c1)nc1n2CCC(C)C1` (stereo not drawn), the Potency result was “inactive”.

As to `COc1ccccc1CNC(=O)c1ccc(-n2c(C)cc3c2CCCC3)cc1`, the Potency was 11.2 µM (active).

Take `COc1ccc(NC(=O)Cn2ccn3nc(-c4ccc(F)cc4)c(CO)c3c2=O)c(OC)c1`: the Potency entry is “inactive”.

For the compound `O=C(N[C@@H]1CN[C@H](CO)C1)c1ccncc1`, the Potency result is “inactive”.

For `COC(=O)[C@@H]1Cc2c([nH]c3ccccc23)[C@H]2C[C@@H](NCCN3CCOCC3)C[C@@H](c3ccccc3F)N21`, the Potency entry is “inactive”.

Regarding `Cc1cnc(C)c(N2CCN(C(=O)[C@H]3CC[C@@H](N)C3)CC2)n1`, the Potency result was “inactive”.

Turning to `O=C(Cc1ccc(F)cc1)N1CCCC(c2nn(-c3ccc(Cl)cc3)c(=O)[nH]2)C1` (stereo not drawn), the Potency result was “inactive”.

For `CC(=O)N1CCCC(c2nn(-c3ccccc3)c(=O)[nH]2)C1` (stereo not drawn), the Potency result was “inactive”.

Consider `O=c1[nH]c(C2CCCN(Cc3ccccn3)C2)nn1-c1ccc(Cl)cc1` (stereo not drawn), for which the Potency is 1.41 µM (active).

`COCCNC(=O)C1c2ccccc2C(=O)N(C2CCCC2)C12CCCCC2` (stereo not drawn): the Potency entry was “inactive”.

For the compound `Cc1cccnc1NC(=O)C1c2ccccc2C(=O)N(C2CCCC2)C12CCCC2` (stereo not drawn), the Potency result is “inactive”.

With `COCc1nnc(NC(=O)C2c3ccccc3C(=O)N(C3CCCC3)C23CCCC3)s1` (stereo not drawn), the Potency was 7.94 µM (active).

Consider `CS(=O)(=O)N1CCC(F)(c2nc(-c3ccccc3)no2)CC1`, for which the Potency entry is “inactive”.

`CN1CC(=O)N(c2ccccc2F)Cc2c(NCCc3ccc(F)cc3)ncnc21`: the Potency result is “inactive”.

Take `Cc1sc2cc(C(=O)N(C)C)[nH]c2c1CN1CCCCC1`: the Potency result was “inactive”.

Turning to `CC(C)OC(=O)c1ccc(NC(=O)Cn2nc3c(cc2=O)CCCCC3)cc1`, the Potency entry is “inactive”.

Consider `Cc1c(NS(=O)(=O)c2ccc(Cl)cc2)c(=O)n(-c2ccccc2)n1C`, for which the Potency entry was “inactive”.

As to `Cn1c(=O)n(C)c2cc(NS(=O)(=O)c3ccc(F)cc3)ccc21`, the Potency result was “inactive”.

For the compound `CC(=O)c1c(C)n(S(=O)(=O)c2ccc(Cl)cc2)c2ccc(NS(=O)(=O)c3ccc(Cl)cc3)cc12`, the Potency was 11.2 µM (active).

For `COCCCNc1nc2c(S(=O)(=O)c3ccc(C(C)C)cc3)nnn2c2ccccc12`, the Potency entry was “inactive”.

On to `COc1cc2c(=O)c(S(=O)(=O)c3ccc(C(C)C)cc3)cn(Cc3ccccc3C)c2cc1OC`, for which the Potency was 8.91 µM (active).

On to `O=C(NCc1cc(F)cc(F)c1)c1noc(-c2ccc3c(c2)OCO3)n1`, for which the Potency result is “inactive”.

Turning to `COc1ccc(CNC(=O)N2CCCCC2c2noc(COCC3CC3)n2)cc1` (stereo not drawn), the Potency entry is “inactive”.

For the compound `Cc1ccc(-c2cn3c(n2)sc2cc(C(=O)NCc4cccs4)ccc23)c(C)c1`, the Potency was 11.2 µM (active).

As to `CCOc1cccc2cc(-c3cn4c(n3)sc3cc(C)ccc34)c(=O)oc12`, the Potency entry is “inactive”.

As for `Cc1ccc(-c2cn3c(n2)sc2cc(C(=O)NCCCc4ccccc4)ccc23)cc1`, the Potency entry was “inactive”.

Take `O=C(NCc1ccccc1)c1cnc2n1CCN(Cc1c[nH]c3ccccc13)CC2`: the Potency result is “inactive”.

With `COCC(=O)Nc1ccc([C@H]2OCC(=O)N[C@@H]2CO)cc1`, the Potency entry was “inactive”.

On to `Cn1ncc(N2CCC(C(=O)N3CC=C(c4ccccc4)CC3)C2)cc1=O` (stereo not drawn), for which the Potency result is “inactive”.

`Cn1cnc(C(=O)N2CCC(OC3CCN(S(C)(=O)=O)CC3)CC2)c1`: the Potency result was “inactive”.

Turning to `CC(C)c1csc(CN2CCN(c3ncccc3C#N)CC2)n1`, the Potency result was “inactive”.

Turning to `COc1ccc(NC(=O)N2CCC(O)(c3csc(CN4CCc5ccccc5C4)n3)CC2)cc1`, the Potency entry is “inactive”.

As to `Oc1ccccc1CN1CCC(O)(c2csc(CN3CCN(c4ccccn4)CC3)n2)CC1`, the Potency is 7.94 µM (active).

As to `COc1ccccc1CCC(=O)N1CCC[C@H]1c1nc(-c2ccccc2)no1`, the Potency result was “inactive”.

Take `CC(C)c1cc(C(=O)NCc2cccnc2Oc2ccc(F)cc2F)on1`: the Potency result is “inactive”.

`CN(C)c1nc2c(c(=O)[nH]1)CCN(Cc1ccncc1)CC2`: the outcome was “inactive [at 5.79 µM]”.

Take `Cc1ccc(CN2C(=O)[C@@H]3C[C@@H](O)CN3C3(CN(Cc4ccncc4)C3)C2=O)o1`: the Potency entry was “inactive”.

`O=C1CC(c2ccccc2)N(C(=O)CNC(=O)c2cnccn2)CCCCCCN1` (stereo not drawn): the Potency entry was “inactive”.

Take `COc1ccc(OC)c(S(=O)(=O)N2CCCCCCNC(=O)CC2c2ccccc2)c1` (stereo not drawn): the Potency result is “inactive”.

As to `O=C1CC(c2ccccc2)N(Cc2cn[nH]c2-c2ccc(F)cc2)CCCCCN1` (stereo not drawn), the Potency is 8.91 µM (active).

With `Cn1cc(CC(=O)N2CCCc3ncc(C(=O)NCc4ccc(F)cc4)cc32)c2ccccc21`, the Potency result is “inactive”.

For `CC(=O)N1CCCN(Cc2nnc(C(=O)N3CCC[C@@H]3C(c3ccccc3)c3ccccc3)n2-c2ccccc2)CC1`, the Potency entry was “inactive”.

As to `Cc1nc(N2CCC(NCCNc3ccncc3C)CC2)c2ccsc2n1`, the Potency was 10 µM (active).

Turning to `Cc1nc(N2CCC(NC(=O)c3cnccn3)CC2)cc(C(F)(F)F)n1`, the Potency result is “inactive”.

Consider `Cc1occc1C(=O)NC1CCc2nn(CC3CC3)c(=O)n2CC1` (stereo not drawn), for which the Potency result is “inactive”.

Consider `CN1CCOC(CNc2ncc(C(C)(C)C(=O)O)c(N3CCOCC3)n2)C1` (stereo not drawn), for which the Potency entry was “inactive”.

As for `Cc1c(CNC(=O)c2ccc3c(c2)[nH]c(=O)n3C2CCC(O)CC2)cnn1C` (stereo not drawn), the Potency entry was “inactive”.

For `COc1ccc(-c2nc3c(c(SCC(=O)Nc4ccc(C(=O)O)cc4)n2)Cc2ccccc2O3)cc1`, the Potency entry is “inactive”.

In the case of `Cc1ccccc1CSc1nc(-c2ccccc2)nc2c1Cc1c(CO)cnc(C)c1O2`, the Potency is 3.98 µM (active).

Take `CSc1nc(-c2ccc(F)cc2)nc2c1Cc1c(CO)cnc(C)c1O2`: the Potency result is “inactive”.

On to `COc1cccc(C2Cn3nnc(-c4nc(-c5ccccc5F)no4)c3CO2)c1` (stereo not drawn), for which the Potency entry was “inactive”.

Turning to `Cc1ccc(CN2CCC(C3CCN(C)CC3)C2)o1` (stereo not drawn), the Potency entry was “inactive”.

`CCOc1cc(C(=O)N2CCC[C@H]2c2nc(-c3ccc(F)cc3)no2)cc(OCC)c1OCC`: the Potency entry is “inactive”.

`COC(=O)c1ccccc1NC(=O)c1ccc(COc2ccccc2Cl)o1`: the Potency entry is “inactive”.

As for `COC(=O)c1ccccc1NC(=O)C(Cc1ccccc1)N1Cc2ccccc2C1=O` (stereo not drawn), the Potency entry is “inactive”.

For `COC(=O)c1ccccc1NC(=O)c1cc(-c2ccccc2O)no1`, the Potency is 4.47 µM (active).
